Reference: PubChem BioAssay (EPA / NIEHS)
Several values for one entry are separate records, joined by “and”; a condition that tells them apart may be missing. Identical values can stand only once. Records with an inconclusive call do not appear. A structure can be active in one record and inactive in another. Activity calls are given as the source filed them. How the source made its calls, unless noted: active means hit-call score of the fitted dose curve at least 0.9, where 1 is the maximum; inconclusive means response in the unintended direction; inactive means score below 0.9.

How the values were obtained:
[1] = target: human Peroxisome Proliferator-activated Receptor alpha (PPARa), PPARA (gene 5465) (UniProt Q07869); assay: ATG_PPARa_TRANS: Attagene TRANS-FACTORIAL HepG2 Assay for human Peroxisome Proliferator-activated Receptor alpha (PPARa) (AID 2283001);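 on AC50: potency for gain of reporter signal over DMSO so agonist or activator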
How it was run: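 HepG2 cells transiently transfected with multiplexed GAL4-UAS reporters driven by exogenous chimeric NR-Gal4 proteins; reporter mRNA measured after 24 h dosing. Read-out by RT-PCR, 6-FAM labelling, HpaI digestion and capillary electrophoresis; gain of signal versus DMSO.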

[2] = read-out: Intercellular Adhesion Molecule 1 (ICAM1), ICAM1 (gene 3383); assay: BSK_3C_ICAM1: BioMAP Diversity Plus: 3C Assay for Intercellular Adhesion Molecule 1 (ICAM1) Biomarker Activity (AID 2283003; active means hit-call score of the fitted dose curve at least 0.9, where 1 is the maximum; inactive means score below 0.9); conditions: primary human endothelial cells (HUVEC); actives raise or lower the signal
How it was run: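 HUVEC primary cells stimulated under 3C conditions; ICAM1 measured by ELISA 24 h after compound dosing. Curves fitted bidirectionally against the DMSO baseline. Overt cytotoxicity checked by SRB staining of parallel cultures.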

[3] = BSK_3C_Proliferation: Cell Proliferation Assessment in the BioMAP Diversity Plus: 3C Assay (AID 2283006; active means hit-call score of the fitted dose curve at least 0.9, where 1 is the maximum; inactive means score below 0.9;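 on AC50: potency may reflect either rise or fall in cell number versus DMSO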); conditions: primary human endothelial cells (HUVEC)
How it was run: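 Subconfluent HUVEC (3C system) cultured with chemical; relative cell number read at 48 h by sulforhodamine B total-protein staining (0.1% SRB after 10% TCA fixation, 560 nm). Bidirectional fit relative to DMSO.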

[4] = target: Peroxisome proliferator-activated receptor gamma (Homo sapiens) (UniProt P37231); assay: ATG_PPARg_TRANS: Attagene TRANS-FACTORIAL HepG2 Assay for human Peroxisome Proliferator-activated Receptor-gamma (PPARg) (AID 2283007)
How it was run: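 After 24 h of chemical exposure, transfected HepG2 cells carrying PPARγ-Gal4 chimera reporter constructs are lysed for RNA. Reporter transcripts are measured by RT-PCR and capillary electrophoresis with fluorescent labelling, and gain of signal is fitted versus DMSO.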

[5] = read-out: E-selectin (Homo sapiens) (UniProt P16581); assay: BSK_3C_Eselectin: BioMAP Diversity Plus: 3C Assay for Eselectin Biomarker Activity (AID 2283015; active means hit-call score of the fitted dose curve at least 0.9, where 1 is the maximum; inactive means score below 0.9); conditions: primary human endothelial cells (HUVEC); actives raise or lower the signal
How it was run: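 Endpoint derived by bidirectional fitting against DMSO vehicle; signal is ELISA-detected E-selectin from primary HUVEC at 24 h post-dosing, with parallel SRB staining (0.1% SRB, 560 nm) flagging cytotoxicity.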

[6] = read-out: Interleukin-1 alpha (IL1a), IL1A (gene 3552); assay: BSK_BE3C_IL1a: BioMAP Diversity Plus: BE3C Assay for Interleukin-1 alpha (IL1a) Biomarker Activity (AID 2283016; active means hit-call score of the fitted dose curve at least 0.9, where 1 is the maximum; inactive means score below 0.9); conditions: primary human bronchial epithelial cells; actives raise or lower the signal
How it was run: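 Human primary bronchial epithelial cells, 24 h chemical exposure; IL-1a quantified by ELISA, fitted bidirectionally against DMSO. Cytotoxicity assessed in parallel by SRB total-protein staining at the time of measurement.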

[7] = read-out: Monocyte Chemoattractant Protein-1 (MCP1), CCL2 (gene 6347); assay: BSK_3C_MCP1: BioMAP Diversity Plus: 3C Assay for Monocyte Chemoattractant Protein-1 (MCP1) Biomarker Activity (AID 2283017; active means hit-call score of the fitted dose curve at least 0.9, where 1 is the maximum; inactive means score below 0.9); conditions: primary human endothelial cells (HUVEC); actives raise or lower the signal
How it was run: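 Using human vascular primary endothelium, researchers measured MCP-1 by ELISA 24 h after treatment, with DMSO serving as negative control for bidirectional fitting.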

[8] = read-out: Monocyte Chemoattractant Protein-1 (MCP1), CCL2 (gene 6347); assay: BSK_4H_MCP1: BioMAP Diversity Plus: 4H Assay for Monocyte Chemoattractant Protein-1 (MCP1) Biomarker Activity (AID 2283018; active means hit-call score of the fitted dose curve at least 0.9, where 1 is the maximum; inactive means score below 0.9); conditions: primary human endothelial cells (HUVEC); actives raise or lower the signal
How it was run: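 Human umbilical vein endothelial cells (4H system) exposed to chemicals for 24 h in 96-well format. MCP-1 measured by ELISA; bidirectional fitting against DMSO, with SRB total-protein staining in parallel cultures for cytotoxicity.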

[9] = read-out: Human Leukocyte Antigen - DR isotype (HLADR), HLA-DRA (gene 3122); assay: BSK_3C_HLADR: BioMAP Diversity Plus: 3C Assay for Human Leukocyte Antigen - DR isotype (HLADR) Biomarker Activity (AID 2283019; active means hit-call score of the fitted dose curve at least 0.9, where 1 is the maximum; inactive means score below 0.9); conditions: primary human endothelial cells (HUVEC); actives raise or lower the signal
How it was run: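 Compound added to primary HUVEC cultures, 24 h incubation, then HLA-DR determined by ELISA; endpoint derived by bidirectional fitting relative to DMSO negative control.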

[10] = read-out: Interleukin-8 (IL8), CXCL8 (gene 3576); assay: BSK_3C_IL8: BioMAP Diversity Plus: 3C Assay for Interleukin-8 (IL8) Biomarker Activity (AID 2283020; active means hit-call score of the fitted dose curve at least 0.9, where 1 is the maximum; inactive means score below 0.9); conditions: primary human endothelial cells (HUVEC); actives raise or lower the signal
How it was run: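 Primary human umbilical vein endothelial cells were dosed for 24 h. IL-8 was quantified by ELISA and fitted bidirectionally against DMSO. Cytotoxicity was assessed in parallel cultures by SRB staining at 560 nm.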

[11] = target: Retinoic acid receptor alpha (Homo sapiens) (UniProt P10276); assay: ATG_RARa_TRANS: Attagene TRANS-FACTORIAL HepG2 Assay for human Retinoic Acid Receptor alpha (RARa) (AID 2283005)
How it was run: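 HepG2 transiently transfected with multiplex GAL4-UAS reporter units including a human RARa–GAL4 chimera; 24 h compound exposure. Reporter mRNA quantified by RT-PCR, 6-FAM labeling and capillary electrophoresis; gain of signal versus DMSO.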

[12] = target: Nuclear receptor subfamily 1 group I member 2 (Homo sapiens) (UniProt O75469); assay: ATG_PXR_TRANS: Attagene TRANS-FACTORIAL HepG2 Assay for human Pregnane X Receptor (PXR) (AID 2283008)
How it was run: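 HepG2 cells transiently transfected with GAL4-UAS reporter units and PXR-Gal4 chimera, exposed 24 h. Reporter mRNA quantified by RT-PCR, fluorescent labelling, HpaI digestion and capillary electrophoresis; gain of signal vs DMSO.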

[13] = target: human Retinoic Acid Receptor gamma (RARg), RARG (gene 5916) (UniProt P13631); assay: ATG_RARg_TRANS: Attagene TRANS-FACTORIAL HepG2 Assay for human Retinoic Acid Receptor gamma (RARg) (AID 2283009)
How it was run: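 HepG2 transiently transfected with GAL4-UAS reporter units and chimeric NR-Gal4 constructs; 24 h compound exposure. Reporter mRNA quantified by RT-PCR, FAM labeling, HpaI digestion and capillary electrophoresis; gain-of-signal versus DMSO.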

[14] = target: human RAR-related Orphan Receptor beta (RORb), RORB (gene 6096) (UniProt Q92753); assay: ATG_RORb_TRANS: Attagene TRANS-FACTORIAL HepG2 Assay for human RAR-related Orphan Receptor beta (RORb) (AID 2283010)
How it was run: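 HepG2 cells transiently transfected with GAL4-UAS reporter units expressing chimeric NR-Gal4 protein; reporter mRNA measured 24 h after dosing by RT-PCR, 6-FAM labelling and capillary electrophoresis. Gain-of-signal fitted relative to DMSO baseline.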

[15] = target: human RAR-related Orphan Receptor gamma (RORg), RORC (gene 6097) (UniProt P51449); assay: ATG_RORg_TRANS: Attagene TRANS-FACTORIAL HepG2 Assay for human RAR-related Orphan Receptor gamma (RORg) (AID 2283011)
How it was run: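 Chimeric RORg-Gal4 transactivation in transfected HepG2; 24 h exposure; RT-PCR/capillary electrophoresis readout of reporter mRNA, DMSO baseline.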

[16] = target: human Retinoid X Receptor beta (RXRb), RXRB (gene 6257) (UniProt P28702); assay: ATG_RXRb_TRANS: Attagene TRANS-FACTORIAL HepG2 Assay for human Retinoid X Receptor beta (RXRb) (AID 2283013)
How it was run: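 HepG2 cells were transiently transfected with multiplexed GAL4-UAS reporters and a chimeric RXRb-Gal4 construct, then exposed for 24 h. Reporter mRNA was quantified by RT-PCR, FAM labeling, HpaI digestion and capillary electrophoresis; gain of signal was scored against DMSO.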

[17] = target: human Thyroid Receptor alpha (THRa1), THRA (gene 7067) (UniProt P10827); assay: ATG_THRa1_TRANS: Attagene TRANS-FACTORIAL HepG2 Assay for human Thyroid Receptor alpha (THRa1) (AID 2283014)
How it was run: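 Measured here is mRNA from a GAL4-UAS reporter in transfected HepG2 cells carrying a Gal4-fused receptor, 24 h post-dose. DMSO served as negative control and baseline.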

[18] = target: human Retinoic Acid Receptor beta (RARb), RARB (gene 5915) (UniProt P10826); assay: ATG_RARb_TRANS: Attagene TRANS-FACTORIAL HepG2 Assay for human Retinoic Acid Receptor beta (AID 2283004)
How it was run: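 Fluorescent capillary-electrophoresis detection of GAL4-UAS reporter mRNA defines the endpoint, with induction over DMSO-treated wells scored as activity. Transiently transfected human hepatoma HepG2 cells expressing exogenous NR–Gal4 proteins are exposed to test chemicals for 24 h.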

[19] = target: Retinoic acid receptor RXR-alpha (Homo sapiens) (UniProt P19793); assay: ATG_RXRa_TRANS: Attagene TRANS-FACTORIAL HepG2 Assay for human Retinoid X Receptor alpha (RXRa) (AID 2283012)
How it was run: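 HepG2 cells transiently transfected with GAL4-UAS reporter units and chimeric RXRa-Gal4 protein, treated 24 h. Reporter mRNA measured by RT-PCR, fluorescent labelling, HpaI digestion and capillary electrophoresis. Induction fitted against DMSO.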

[20] = target: human Peroxisome Proliferator-activated Receptor delta (PPARd), PPARD (gene 5467) (UniProt Q03181); assay: ATG_PPARd_TRANS: Attagene TRANS-FACTORIAL HepG2 Assay for human Peroxisome Proliferator-activated Receptor delta (PPARd) (AID 2283002)
How it was run: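 Read-out: reporter mRNA induction, quantified by fluorescent RT-PCR products resolved by capillary electrophoresis. Human HepG2 liver cells carried transiently transfected Gal4-UAS reporter constructs with chimeric NR-Gal4 fusions. Cells were dosed for 24 h; DMSO served as baseline.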

Measured: AC50

Sequence of human RAR-related Orphan Receptor gamma (RORg), RORC (gene 6097) (P51449 whole entry, looked up, the tested form may be a part): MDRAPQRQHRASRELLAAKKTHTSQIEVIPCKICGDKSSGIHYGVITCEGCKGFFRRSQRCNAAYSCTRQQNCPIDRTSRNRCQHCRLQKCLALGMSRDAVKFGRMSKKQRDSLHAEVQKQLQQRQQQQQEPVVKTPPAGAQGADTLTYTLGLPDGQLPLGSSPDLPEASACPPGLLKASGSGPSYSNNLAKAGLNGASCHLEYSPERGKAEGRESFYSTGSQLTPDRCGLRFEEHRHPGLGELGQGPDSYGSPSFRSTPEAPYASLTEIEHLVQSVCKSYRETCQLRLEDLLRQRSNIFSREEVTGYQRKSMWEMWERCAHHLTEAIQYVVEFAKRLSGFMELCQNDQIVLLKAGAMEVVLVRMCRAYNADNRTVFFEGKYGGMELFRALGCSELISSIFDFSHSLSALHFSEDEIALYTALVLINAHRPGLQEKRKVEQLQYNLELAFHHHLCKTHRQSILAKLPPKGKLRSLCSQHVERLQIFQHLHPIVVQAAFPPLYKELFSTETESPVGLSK
Sequence of human Thyroid Receptor alpha (THRa1), THRA (gene 7067) (P10827 whole entry, looked up, the tested form may be a part): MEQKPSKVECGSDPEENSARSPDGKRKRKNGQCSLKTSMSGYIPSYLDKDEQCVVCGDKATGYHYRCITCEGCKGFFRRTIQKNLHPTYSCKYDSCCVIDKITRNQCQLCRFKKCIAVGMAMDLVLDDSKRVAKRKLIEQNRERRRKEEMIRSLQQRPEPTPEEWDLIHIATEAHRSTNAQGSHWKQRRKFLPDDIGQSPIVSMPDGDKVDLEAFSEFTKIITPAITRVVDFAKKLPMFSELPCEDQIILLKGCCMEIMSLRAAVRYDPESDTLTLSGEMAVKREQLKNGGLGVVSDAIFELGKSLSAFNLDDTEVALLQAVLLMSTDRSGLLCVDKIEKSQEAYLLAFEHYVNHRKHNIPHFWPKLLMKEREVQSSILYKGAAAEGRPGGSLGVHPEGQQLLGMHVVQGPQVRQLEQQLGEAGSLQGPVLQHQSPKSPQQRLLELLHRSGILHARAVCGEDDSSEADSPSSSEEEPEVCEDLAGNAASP
Sequence of human Peroxisome Proliferator-activated Receptor alpha (PPARa), PPARA (gene 5465) (Q07869 whole entry, looked up, the tested form may be a part): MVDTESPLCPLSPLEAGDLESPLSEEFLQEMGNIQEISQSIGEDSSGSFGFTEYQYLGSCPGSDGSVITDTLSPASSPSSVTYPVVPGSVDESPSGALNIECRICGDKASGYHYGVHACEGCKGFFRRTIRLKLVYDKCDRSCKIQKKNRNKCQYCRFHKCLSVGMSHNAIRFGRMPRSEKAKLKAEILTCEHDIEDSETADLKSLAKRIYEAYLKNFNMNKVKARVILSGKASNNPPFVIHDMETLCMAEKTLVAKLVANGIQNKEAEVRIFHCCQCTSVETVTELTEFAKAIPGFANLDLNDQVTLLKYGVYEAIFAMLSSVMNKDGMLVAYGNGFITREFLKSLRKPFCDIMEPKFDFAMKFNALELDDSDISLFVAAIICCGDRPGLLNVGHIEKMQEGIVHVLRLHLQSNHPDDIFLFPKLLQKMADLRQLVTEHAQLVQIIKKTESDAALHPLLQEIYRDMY
Sequence of human RAR-related Orphan Receptor beta (RORb), RORB (gene 6096) (Q92753 whole entry, looked up, the tested form may be a part): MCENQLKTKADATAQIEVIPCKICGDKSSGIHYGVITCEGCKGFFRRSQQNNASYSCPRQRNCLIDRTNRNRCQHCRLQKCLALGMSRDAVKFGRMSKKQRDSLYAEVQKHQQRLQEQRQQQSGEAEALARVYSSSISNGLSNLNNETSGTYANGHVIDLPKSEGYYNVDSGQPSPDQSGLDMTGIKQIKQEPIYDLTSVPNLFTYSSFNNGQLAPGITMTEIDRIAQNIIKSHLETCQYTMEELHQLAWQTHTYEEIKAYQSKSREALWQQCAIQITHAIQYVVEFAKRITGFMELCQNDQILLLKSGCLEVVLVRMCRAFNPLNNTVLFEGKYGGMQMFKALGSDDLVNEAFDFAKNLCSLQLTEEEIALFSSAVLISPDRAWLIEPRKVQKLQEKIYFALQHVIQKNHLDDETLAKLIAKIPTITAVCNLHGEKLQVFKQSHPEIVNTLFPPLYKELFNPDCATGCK
Sequence of Retinoic acid receptor RXR-alpha (Homo sapiens) (P19793 whole entry, looked up, the tested form may be a part): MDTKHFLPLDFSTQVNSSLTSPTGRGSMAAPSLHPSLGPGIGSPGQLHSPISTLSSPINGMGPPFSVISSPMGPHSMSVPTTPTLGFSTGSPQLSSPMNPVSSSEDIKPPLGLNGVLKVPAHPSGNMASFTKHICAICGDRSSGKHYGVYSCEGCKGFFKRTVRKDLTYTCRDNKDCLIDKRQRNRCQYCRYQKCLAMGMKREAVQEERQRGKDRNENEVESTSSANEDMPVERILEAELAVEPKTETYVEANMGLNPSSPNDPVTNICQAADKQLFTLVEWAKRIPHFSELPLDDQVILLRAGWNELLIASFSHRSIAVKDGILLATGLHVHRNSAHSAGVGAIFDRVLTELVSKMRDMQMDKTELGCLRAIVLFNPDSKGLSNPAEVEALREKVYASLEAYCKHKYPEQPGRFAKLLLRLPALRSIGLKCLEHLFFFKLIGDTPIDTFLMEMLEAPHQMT
Sequence of E-selectin (Homo sapiens) (P16581 whole entry, looked up): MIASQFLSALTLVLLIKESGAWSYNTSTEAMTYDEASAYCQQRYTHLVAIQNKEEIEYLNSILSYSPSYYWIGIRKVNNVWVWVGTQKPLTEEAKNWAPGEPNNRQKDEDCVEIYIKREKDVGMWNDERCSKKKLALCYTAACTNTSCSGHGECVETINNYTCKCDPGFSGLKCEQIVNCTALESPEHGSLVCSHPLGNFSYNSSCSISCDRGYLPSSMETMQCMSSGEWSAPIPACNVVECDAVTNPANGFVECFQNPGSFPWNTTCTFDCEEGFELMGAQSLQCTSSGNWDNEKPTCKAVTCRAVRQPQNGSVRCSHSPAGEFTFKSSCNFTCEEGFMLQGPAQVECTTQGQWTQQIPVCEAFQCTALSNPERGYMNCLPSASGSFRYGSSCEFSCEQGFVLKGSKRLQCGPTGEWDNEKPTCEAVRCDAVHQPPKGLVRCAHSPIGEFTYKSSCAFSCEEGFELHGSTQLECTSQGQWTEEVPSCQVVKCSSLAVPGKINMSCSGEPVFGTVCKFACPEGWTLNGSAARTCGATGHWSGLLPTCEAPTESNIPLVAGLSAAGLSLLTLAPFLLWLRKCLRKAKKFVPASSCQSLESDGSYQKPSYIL
Sequence of human Retinoic Acid Receptor gamma (RARg), RARG (gene 5916) (P13631 whole entry, looked up, the tested form may be a part): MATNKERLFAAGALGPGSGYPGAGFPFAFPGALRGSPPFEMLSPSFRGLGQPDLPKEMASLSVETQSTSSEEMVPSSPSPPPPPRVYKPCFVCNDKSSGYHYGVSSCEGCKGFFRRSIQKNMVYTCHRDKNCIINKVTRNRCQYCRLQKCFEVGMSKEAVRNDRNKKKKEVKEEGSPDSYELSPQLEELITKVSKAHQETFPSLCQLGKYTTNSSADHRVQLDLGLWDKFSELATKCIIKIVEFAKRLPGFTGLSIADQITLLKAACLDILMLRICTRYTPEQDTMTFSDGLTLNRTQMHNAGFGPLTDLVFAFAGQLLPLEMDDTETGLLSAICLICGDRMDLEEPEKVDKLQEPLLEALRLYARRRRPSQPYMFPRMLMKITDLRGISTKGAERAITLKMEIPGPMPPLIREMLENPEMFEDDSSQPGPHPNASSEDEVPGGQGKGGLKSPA
Sequence of human Retinoid X Receptor beta (RXRb), RXRB (gene 6257) (P28702 whole entry, looked up, the tested form may be a part): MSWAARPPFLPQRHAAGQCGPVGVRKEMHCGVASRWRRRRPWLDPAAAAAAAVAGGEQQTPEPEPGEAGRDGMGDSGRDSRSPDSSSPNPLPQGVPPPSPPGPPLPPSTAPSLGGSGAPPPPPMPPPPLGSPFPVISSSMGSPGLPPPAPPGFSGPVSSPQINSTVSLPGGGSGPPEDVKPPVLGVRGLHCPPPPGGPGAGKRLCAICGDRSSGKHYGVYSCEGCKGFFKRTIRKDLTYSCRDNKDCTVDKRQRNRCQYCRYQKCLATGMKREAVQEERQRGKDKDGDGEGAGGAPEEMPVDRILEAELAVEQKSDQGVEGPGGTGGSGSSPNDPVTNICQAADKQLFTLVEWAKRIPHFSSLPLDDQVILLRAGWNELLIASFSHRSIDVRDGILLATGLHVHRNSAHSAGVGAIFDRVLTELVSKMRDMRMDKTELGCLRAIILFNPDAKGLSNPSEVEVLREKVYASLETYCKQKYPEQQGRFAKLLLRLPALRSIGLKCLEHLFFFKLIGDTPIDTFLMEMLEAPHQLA
Sequence of Nuclear receptor subfamily 1 group I member 2 (Homo sapiens) (O75469 whole entry, looked up, the tested form may be a part): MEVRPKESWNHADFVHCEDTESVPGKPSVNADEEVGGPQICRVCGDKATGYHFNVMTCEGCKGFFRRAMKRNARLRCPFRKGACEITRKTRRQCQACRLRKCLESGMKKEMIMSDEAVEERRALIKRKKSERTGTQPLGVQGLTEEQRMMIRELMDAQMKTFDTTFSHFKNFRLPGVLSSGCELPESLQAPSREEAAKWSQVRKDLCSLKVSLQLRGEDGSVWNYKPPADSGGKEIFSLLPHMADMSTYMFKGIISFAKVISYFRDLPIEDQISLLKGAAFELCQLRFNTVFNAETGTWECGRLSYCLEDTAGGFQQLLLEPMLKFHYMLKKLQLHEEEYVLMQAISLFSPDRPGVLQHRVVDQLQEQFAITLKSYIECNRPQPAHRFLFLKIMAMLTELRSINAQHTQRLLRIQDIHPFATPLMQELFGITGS
Sequence of Peroxisome proliferator-activated receptor gamma (Homo sapiens) (P37231 whole entry, looked up, the tested form may be a part): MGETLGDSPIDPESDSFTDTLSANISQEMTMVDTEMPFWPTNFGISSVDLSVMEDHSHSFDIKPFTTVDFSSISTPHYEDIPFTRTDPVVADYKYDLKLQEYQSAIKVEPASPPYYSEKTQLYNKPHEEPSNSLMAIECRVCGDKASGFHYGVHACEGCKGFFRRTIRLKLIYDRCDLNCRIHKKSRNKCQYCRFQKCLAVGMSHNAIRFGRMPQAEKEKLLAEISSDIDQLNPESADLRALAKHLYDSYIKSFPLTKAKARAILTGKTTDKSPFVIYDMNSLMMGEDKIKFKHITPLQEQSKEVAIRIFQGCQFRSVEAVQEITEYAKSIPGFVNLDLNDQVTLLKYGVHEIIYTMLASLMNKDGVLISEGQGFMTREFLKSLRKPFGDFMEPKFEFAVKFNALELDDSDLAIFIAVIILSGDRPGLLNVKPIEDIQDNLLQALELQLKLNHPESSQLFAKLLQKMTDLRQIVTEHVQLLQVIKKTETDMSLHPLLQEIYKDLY

O=[N+]([O-])c1ccc(O)cc1
inactive: [1] | [2] | [3] | [4] | [5] | [6] | [7] | [8] | [9] | [10]

O=C1OC2(c3ccccc31)c1cc(Br)c(O)c(Br)c1Oc1c2cc(Br)c(O)c1Br
inactive: [1] | [11] | [4] | [12] | [13] | [14] | [15] | [16] | [17]
active: [4] 51.8 µM | [12] 8.91 µM

O=C(/C=C/c1ccc(O)cc1)CC(=O)/C=C/c1ccc(O)cc1
inactive: [1] | [18] | [12] | [13] | [19] | [16] | [17]
active: [4] 3.49 µM

CN1CCC[C@H]1c1cccnc1
inactive: [1] | [2] | [3] | [4] | [12] | [15] | [19] | [17] | [5] | [6] | [7] | [8] | [9] | [10]

CCCCCCCCCCCCCCCS(=O)(=O)Oc1ccccc1
active: [12] 1.21 µM
inactive: [2] | [3] | [4] | [19] | [16] | [17] | [5] | [6] | [7] | [8] | [9] | [10]

CC#C[C@]1(O)CC[C@H]2[C@@H]3CCC4=CC(=O)CCC4=C3[C@@H](c3ccc(N(C)C)cc3)C[C@@]21C
inactive: [20] | [2] | [12] | [19] | [17]
active: [3] 28.6 µM | [4] 193 nM [middle of 4 runs] | [12] 777 nM and 356 nM and 928 nM | [5] 29.3 µM | [6] 32.1 µM | [7] 36.3 µM | [8] 20 µM | [9] 37.7 µM | [10] 31.1 µM

CCCOc1sc(C(=O)N2CCC(c3cc(CN)ccc3F)CC2)c(C)c1Br
inactive: [12] | [13] | [14] | [15] | [19] | [16]
active: [2] 10.6 µM | [3] 4.84 µM | [4] 6.67 µM | [5] 11.1 µM | [6] 5.86 µM | [7] 7.57 µM | [8] 9.52 µM | [9] 7.77 µM | [10] 8.8 µM

COCC(C)O (stereo not drawn)
inactive: [1] | [2] | [3] | [16] | [17] | [5] | [6] | [7] | [8] | [9] | [10]

Cc1ccc(S(=O)(=O)O)c(C)c1
active: [16] 58.6 µM
inactive: [1] | [4] | [12] | [14] | [15] | [19] | [16]

CC[C@H](C)[C@@H](C(=O)O)n1sc2ccccc2c1=O
active: [4] 100 µM
inactive: [2] | [18] | [11] | [3] | [12] | [15] | [16] | [17] | [5] | [6] | [7] | [8] | [9] | [10]

CC(C)(C)CC(C)(C)c1ccc(O)c(-n2nc3ccccc3n2)c1
active: [12] 3.65 µM
inactive: [2] | [3] | [4] | [13] | [14] | [16] | [17] | [5] | [6] | [7] | [8] | [9] | [10]

OC1CCCCC1
inactive: [1] | [2] | [3] | [15] | [19] | [16] | [17] | [5] | [6] | [7] | [8] | [9] | [10]

CC[C@H](c1ccc(O)cc1)[C@@H](CC)c1ccc(O)cc1
inactive: [4] | [14] | [19] | [17]
active: [2] 36.4 µM | [3] 15.9 µM | [16] 3.79 µM [middle of 4 runs] | [5] 34.8 µM | [6] 24.3 µM | [7] 32.1 µM | [8] 20 µM | [9] 20.9 µM | [10] 33.6 µM

CCCCCCCCC(=O)O
inactive: [2] | [3] | [12] | [13] | [19] | [16] | [5] | [6] | [7] | [8] | [9] | [10]
active: [1] 11.4 µM and 41.6 µM | [16] 65.3 µM
